Source: PubChem BioAssay AID1240 (Sanford-Burnham Center for Chemical Genomics, 2008)
The whole screen tested about 50,000 compounds, of which about 800 (1.6%) showed an effect of 50% or more. This is one part of a sample in which strong results are shown more often than they occur.

These compounds were tested against Bcl-2-like protein 10 (Homo sapiens) (UniProt Q9HD36) (assay: TR3 peptide-Bcl-B binding displacers, biochemical primary FP assay, phenotype converters (AID 1240;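 also: 0% = Bcl-B with tracer peptide and DMSO and 100% = tracer peptide lacking Bcl-B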)). Details: GST-Bcl-B / FITC-TR3 peptide fluorescence polarization; stronger effect = higher value; compound at 3.75 mg/L.
Bcl-2-like protein 10 (Homo sapiens), sequence (Q9HD36 whole entry, looked up): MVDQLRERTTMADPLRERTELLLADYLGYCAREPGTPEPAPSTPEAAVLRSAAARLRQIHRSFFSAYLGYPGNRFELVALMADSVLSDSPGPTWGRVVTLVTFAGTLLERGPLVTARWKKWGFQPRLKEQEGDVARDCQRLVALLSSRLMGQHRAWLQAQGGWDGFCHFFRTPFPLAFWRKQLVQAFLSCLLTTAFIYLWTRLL

| SMILES | displacement [%] |
| --- | --- |
| O=C(N/N=C/c1ccccc1)c1cc(Br)ccc1O | 7.4 |
| O=C(O)c1ccc(Cl)c(-c2ccc(C=C3C(=O)c4ccccc4C3=O)o2)c1 | 99.1 |
| O=C(N(c1cccc2ccccc12)C1C=CS(=O)(=O)C1)C(F)(F)F (stereo not given) | 66 |
| COc1cc([N+](=O)[O-])ccc1-c1ccc(/C=C2\C(=O)N(c3ccc(S(N)(=O)=O)cc3)N=C2C)o1 | 5.3 |
| O=C(NCCCc1ccccc1)c1ccccc1 | -1.3 |
| CCOC(=O)C(C)Oc1ccc2c(C)c(CC)c(=O)oc2c1 (stereo not given) | -3.1 |
| COc1ccc(N(CC(=O)Nc2ccccc2C)S(C)(=O)=O)cc1Cl | -10.4 |
| Cn1nnnc1SCc1ccc(F)cc1 | -4 |
| COc1ccc(S(=O)(=O)N2CCN(C3CC4CCC3C4)CC2)cc1 (stereo not given) | -1.9 |
| COc1ccc(/C=C(\C#N)c2nc(-c3ccc(C)cc3)cs2)cc1 | 4.5 |
| CCOC(=O)C1=C(O)/C(=C/c2ccc(OCC)cc2)SC1=Nc1ccc([N+](=O)[O-])cc1 | 122 |
| COc1ccc(/C=C(/C#N)C(=O)Nc2cccc(Br)c2)c(OC)c1 | -8.7 |
| CCOC(=O)C1=C(N)Oc2ccc3ccccc3c2C1c1ccc(Cl)cc1 (stereo not given) | -10.4 |
| O=C1/C(=C/c2ccc(-c3ccc([N+](=O)[O-])cc3)o2)SC(=S)N1Cc1ccccc1 | 9.4 |
| Cn1c(=O)cc(-c2ccccc2)c2cc(Cl)ccc21 | 14.7 |
| COCCN1C(=O)/C(=C/c2ccc(O)c(OC)c2)SC1=S | -4.4 |
| Cc1ccc2c(c1)C1C=CCC1C(c1ccccc1[N+](=O)[O-])N2 (stereo not given) | 6.9 |
| O=C(c1ccccc1)N1CCN(C2CC(=O)N(CCc3ccccc3)C2=O)CC1 (stereo not given) | 3.9 |
| CCOc1cc(C=C2C(=O)NC(=O)NC2=O)ccc1OCc1c(C)no[n+]1[O-] | 108 |
| COc1ccc(CN=Cc2c(O)n(-c3ccc(Cl)cc3)c(=O)[nH]c2=O)cc1 | -6.6 |
| O=C(Nc1ccc2oc(-c3cccnc3)nc2c1)c1cccc(OCc2ccccc2)c1 | 11 |
| COc1ccc(C2=NC(=Cc3ccc(Br)cc3)C(=O)O2)cc1 | 22.5 |
| NNC(=O)COc1ccccc1OCCOCCOc1ccccc1OCC(=O)NN | -10.4 |
| COc1cc(OC)cc(C(=O)Nc2cccc(-c3nc4cc(C)cc(C)c4o3)c2C)c1 | 58.7 |
| COc1ccccc1C(=O)Nc1ccc2oc(-c3cccc(C)c3)nc2c1 | 1.6 |
| O=C(Nc1ccc(Cl)c(Cl)c1)c1ccc([N+](=O)[O-])o1 | -8 |
| CCOc1ccc(N(CC(=O)Nc2ccccc2OCC)S(=O)(=O)c2ccc(SC)cc2)cc1 | 15.2 |
| O=C(O)/C=C\C(=O)Nc1ccccc1SC(F)(F)F | 9.3 |

| SMILES | displacement [%] |
| --- | --- |
| CSc1ccc(S(=O)(=O)NCc2ccccc2C)cc1 | 16.3 |
| CCOC(=O)c1cnn(-c2ccccc2)c1NC(=O)c1ccccc1 | 2.4 |
| Cc1nc(SCC(=O)Nc2nnc(-c3ccccc3)s2)n[nH]1 | 11.9 |
| O=C(Nc1nc2ccc(Br)cc2s1)c1cccs1 | -3.7 |
| Cc1ccc(S(=O)(=O)NCCSCc2ccccc2Cl)cc1[N+](=O)[O-] | -8.5 |
| O=C(Nc1ccc(I)cc1)c1ccc(Cl)cc1Cl | 6.9 |
| Nc1nc(Nc2nc(N3CCCC3)cc(C(F)(F)F)n2)cc(C(F)(F)F)n1 | 12 |
| CCc1cc(=O)oc2cc(OC(C)=O)ccc12 | 12.3 |
| O=C(Nc1ccc2c(c1)Cc1ccccc1-2)c1ccncc1 | -3.2 |
| O=C(NC1CCCCCC1)c1cccc(Cl)c1 | 4.5 |
| CCCC(=O)NC(c1ccco1)c1c(O)ccc2ccccc12 (stereo not given) | 6.6 |
| Cc1c(O)nc(Nc2nc(C)c3ccccc3n2)[nH]c1=O | 9 |
| O=C1c2[nH]nc(-c3ccccc3)c2C(c2ccccc2F)N1c1ccccc1 (stereo not given) | -3.9 |
| CC(=O)NC1=NC(=O)/C(=C\c2ccc(I)o2)S1 | 20.2 |
| CCOc1ccc(C2=C/C(=C/c3ccc(OC)c(OC)c3)C(=O)O2)cc1 | 34.8 |
| CC(=O)NC1=NC(=O)/C(=C\c2ccccc2F)S1 | 107 |
| O=C(/C=C\Nc1ccc(Br)cn1)c1ccc(Cl)cc1 | 61.9 |
| N#C/C(=C\c1cn(CC(=O)Nc2ccccc2)c2ccccc12)C(=O)NCc1ccccc1 | 61.2 |
| O=C(O)/C=C/c1cccc(NS(=O)(=O)c2cccs2)c1 | -13 |
| CC1=C(C#N)c2nc(N)c(C#N)c(C)c2/C1=C\c1ccc(C)o1 | -4.4 |
| O=C(CCCN1C(=O)/C(=C\c2cccs2)SC1=S)Nc1ccccc1O | 10.6 |
| COc1ccc(-c2nc(-c3cc(OC)c(OC)c(OC)c3)no2)cc1OC | -5.7 |
| CN(C)c1cccc2c(C(NS(=O)(=O)c3ccccc3)C(Cl)(Cl)Cl)ccc(N(C)C)c12 (stereo not given) | 144 |
| CC(=O)c1cccc(NC(=O)c2ccc(-c3ccc(Cl)cc3Cl)o2)c1 | -4.6 |
| CCn1c2ccccc2c2cc(/C=N/Nc3ccc([N+](=O)[O-])cc3)ccc21 | -7.5 |
| CCOC(=O)CN1C(c2ccccc2OC)Nc2ccc(Br)cc2C1c1ccccc1 (stereo not given) | 15.6 |
| O=C(Nc1ccc(O)c(-c2nc3ccccc3s2)c1)c1ccc2c(c1)OCCO2 | 82.5 |
